The text below walks through data of PubChem BioAssay (Tox21).

Each structure is given as a SMILES string. Values without a mark were called inactive. Results filed as inconclusive are left out. Calls of active or inactive are those of the source. Unless noted, the call rests on the fitted dose curve.

Assay [1] can be described thus: Nuclear factor erythroid 2-related factor 2/antioxidant responsive element (Nrf2/ARE) small molecule agonists: luciferase reporter gene qHTS assay in human keratinocytes (AID 1919969). Further: nearly all actives have a fitted effect of over 35% in size. Further: potency means the concentration at half of the fitted maximal effect. In general terms: A reporter such as luciferase makes a cellular process visible.
Assay [2] deals with Gonadotropin-releasing hormone receptor (Homo sapiens) (UniProt P30968). The experiment in a line: Human gonadotropin-releasing hormone receptor (GnRHR) small molecule agonists, calcium flux assay in GnRHR-HEK293 cells (AID 1920063). Further: nearly all actives have a fitted effect of over 35% in size. In outline: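 Compounds dissolved in DMSO are pin-transferred onto dye-loaded GnRHR-HEK293 cells, which were seeded 18 h before at 37 C/5% CO2. Calcium signal is read as fluorescence intensity at 1 s intervals for 3 min.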

Assay [3] has as its target KiSS-1 receptor (Homo sapiens) (UniProt Q969F8). The assay is described as follows: Human kisspeptin (KISS1R) small molecule agonists, calcium flux assay in KISS1R-HEK293 cells (AID 1920064; active means well fitted activation curve with a large enough effect in the repeat runs). In outline: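 Cell line: HEK293, stable human KISS1R. Dye loading 1 h at 37 C after 18 h culture. Read: kinetic fluorescence, 480/540 nm, 3 min at 1 s intervals.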
On the technique in general: A change in cytosolic calcium serves as a functional read-out for many receptors and channels.

Assay [4] can be described thus: G protein-coupled receptor (GPCR) small molecule agonists, calcium flux assay: HEK293 wild type cell line counter screen (AID 1920065). In outline:
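Tox21 10K compounds, 15 concentrations each in triplicate, pin-transferred in DMSO onto dye-loaded cells; kinetic read at 480/540 nm for 3 min, 1 s intervals.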

Assay [5] can be described thus: p53 small molecule agonists, cell-based qHTS assay with human liver microsomes (AID 1963577).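 Further: p53 response element beta-lactamase reporter cells with liver microsomes plus NADPH.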 In outline: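 Metabolically competent format: test substances, human liver microsomes and NADPH (both 0.5 mg/mL final) incubated with p53RE-bla cells 16 h at 37 C. Beta-lactamase reporter signal then quantified by fluorescence.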
Background: qHTS replaces the single test concentration by a dilution series.

Assay [6] in a line: p53 small molecule agonists, cell-based qHTS assay with rat liver microsomes (AID 1963578). In outline: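 Each plate received p53RE-bla cells, then compound, then rat liver microsomes and NADPH (both 0.5 mg/mL final). Plates were held 16 h at 37 C, and beta-lactamase activity was detected with LiveBLAzer over 2 h.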
A short description of assay [7]: p53 small molecule agonists, cell-based qHTS assay with rat liver microsomes: qHTS cell viability counter screen (AID 1963580). Further: nearly all actives have a fitted effect of over 45% in size. In outline: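 Cytotoxicity counter screen: intracellular ATP read by CellTiter-Glo luminescence in the p53 reporter wells. HCT-116 p53RE-bla cells were treated for 16 h at 37 C alongside rat liver microsomes and NADPH, each 0.5 mg/mL final.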

Assay [8] is described as follows: p53 small molecule agonists, cell-based qHTS assay: qHTS cell viability counter screen (AID 1963581). Further: nearly all actives have a fitted effect of over 45% in size. In outline: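 ATP content measured by luminescence in HCT-116 p53RE-bla cells treated 16 h at 37 C, same wells as the reporter screen.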
Assay [9] is described as follows: p53 small molecule agonists, cell-based qHTS assay (AID 1963582; active means well fitted activation curve with a large enough effect in the signal ratio in the repeat runs, not every such curve was filed as active; the % refers to the signal ratio). In outline: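 16 h compound exposure (37 C) of p53 response element–bla cells, preceded by 5 h recovery at 37 C/5% CO2; read-out via LiveBLAzer B/G FRET substrate, 2 h RT, fluorescence intensity.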
For assay [10], the target named is 5-hydroxytryptamine receptor 2A (Homo sapiens) (UniProt P28223). The experiment in a line: 5-hydroxytryptamine receptor 2A (HTR2A) small molecule antagonists, cell-based qHTS assay (AID 1963586). Further: nearly all actives have a fitted effect of over 45% in size. In outline: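 CHO cells stably expressing human HTR2A were plated for 18 h at 37 C, then loaded with calcium dye for 1 h. Compounds were preincubated 5 min at room temperature before DOI (4 nM solution) was added. Kinetic fluorescence was read for 3 min.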

For assay [11] the target is unchanged. The experiment in a line: 5-hydroxytryptamine receptor 2A (HTR2A) small molecule agonists, cell-based qHTS assay (AID 1963587). Further: nearly all actives have a fitted effect of over 30% in size. In outline: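 Kinetic calcium-flux fluorescence (2 min, 1 sec intervals) after compound addition in agonist mode. HTR2A-CHO cells were cultured 18 h, then dye-loaded 1 h at 37 C.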
In assay [12] the target is Muscarinic acetylcholine receptor M1 (Homo sapiens) (UniProt P11229). The assay is described as follows: Cholinergic receptor muscarinic 1 (CHRM1) small molecule antagonists, cell-based qHTS assay (AID 1963588). Further: nearly all actives have a fitted effect of over 40% in size. Further: potency means the concentration at half of the fitted maximal effect. In outline: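 Compounds were tested at 15 concentrations in three independent runs. Dye-loaded CHRM1-CHO cells were exposed 5 min at room temperature before stimulation by acetylcholine added at 50nM. Intracellular calcium was read kinetically on FDSS for 3 min.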

Assay [13] has the same target. The assay is described as follows: Cholinergic receptor muscarinic 1 (CHRM1) small molecule agonists, cell-based qHTS assay (AID 1963589). Further: nearly all actives have a fitted effect of over 35% in size. In outline:
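Homogeneous fluorescence calcium flux, agonist mode. Human M1-expressing CHO cells; compound dosed at 15 concentrations, three independent runs; signal sampled every 1 sec.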

Assay [14] can be described thus: cAMP Responsive Elements (CRE) small molecule antagonists, cell-based qHTS assay (AID 1963591; active means well fitted inhibition curve with a large enough effect in the signal ratio in the repeat runs, not every such curve was filed as active; the % refers to the signal ratio). In outline:
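First, CRE-bla HEK293T cells settled 18 h at 37 C. Next, compound and 0.25 uM final NKH477 were applied for 3 h. Last, LiveBLAzer B/G substrate was loaded for 2 h at room temperature.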

The target in assay [15] is Beta-2 adrenergic receptor (Homo sapiens) (UniProt P07550). The experiment in a line: Adrenergic beta2 receptor (ADRB2) small molecule agonists, cell-based qHTS assay (AID 1963593).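 Further: CHO cells stably overexpressing human ADRB2.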 In outline: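 CHO cells stably over-expressing ADRB2 were plated overnight at 37C, then dosed with compounds plus a stimulation mix containing 100uM IBMX and 25uM Ro-20-1724 for 0.5hr at room temperature. cAMP was measured by HTRF competition, 1hr.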

The target of assay [16] is D(2) dopamine receptor (Homo sapiens) (UniProt P14416). The experiment in a line: Dopamine D2 receptor (DRD2) small molecule agonists, cell-based qHTS assay (AID 1963594). Further: nearly all actives have a fitted effect of over 35% in size. In outline:
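cAMP accumulation in DRD2-HEK293 cells measured by HTRF after 1 h detection; compounds added 10 min before NKH477 (200nM […]) forskolin-analogue stimulation, 30 min at room temperature, with Ro20-1724 present at 0.1 mM final.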

Assay [17] deals with Beta-2 adrenergic receptor (Homo sapiens) (UniProt P07550). The experiment in a line: Adrenergic beta2 receptor (ADRB2) small molecule antagonists, cell-based qHTS assay (AID 1963592). Further: series mostly up to about 92 µM; nearly all actives have a fitted effect of over 50% in size. In outline: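 Assay format: CHO-ADRB2 cells, 18-20hr seeding at 37C/5% CO2, then compound plus 1nM isoproterenol agonist mix for 0.5hr RT. Homogeneous time-resolved fluorescence cAMP detection after 1hr, expressed as 665/615 nm ratio.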

Assay [18] has as its target D(2) dopamine receptor (Homo sapiens) (UniProt P14416). The experiment in a line: Dopamine D2 receptor (DRD2) small molecule antagonists, cell-based qHTS assay (AID 1963595; active means well fitted inhibition curve with a large enough effect in the signal ratio in the repeat runs, with a control signal flat; the % refers to the signal ratio). In outline: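 Human DRD2 antagonist qHTS measuring cAMP by HTRF. The cells are exposed to compound for 10 min, then to NKH477 (200 nM) and quinpirole (12 nM) for 30 min at RT, with Ro20-1724 (0.1 mM) present throughout.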

Assay [19] in a line: p53 small molecule agonists, cell-based qHTS assay with human liver microsomes: qHTS cell viability counter screen (AID 1963579). Further: nearly all actives have a fitted effect of over 45% in size. In outline: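 Tox21 library compounds, delivered from DMSO stocks, were tested on p53RE-bla cells together with 0.5 mg/mL human liver microsomes and 0.5 mg/mL NADPH (final) over 16 h at 37 C; CellTiter-Glo luminescence served as the cytotoxicity measure.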

Assay [20] in a line: cAMP Responsive Elements (CRE) small molecule agonists, cell-based qHTS assay (AID 1963590). In outline:
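HEK 293T cells stably bearing CRE-bla were plated at 2,000 cells per well and rested 18 h. Compounds, positive controls or DMSO were added for 3 h at 37 C. LiveBLAzer B/G substrate was then loaded for 2 h at room temperature.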

Chain of Muscarinic acetylcholine receptor M1 (Homo sapiens) (P11229 whole entry, looked up): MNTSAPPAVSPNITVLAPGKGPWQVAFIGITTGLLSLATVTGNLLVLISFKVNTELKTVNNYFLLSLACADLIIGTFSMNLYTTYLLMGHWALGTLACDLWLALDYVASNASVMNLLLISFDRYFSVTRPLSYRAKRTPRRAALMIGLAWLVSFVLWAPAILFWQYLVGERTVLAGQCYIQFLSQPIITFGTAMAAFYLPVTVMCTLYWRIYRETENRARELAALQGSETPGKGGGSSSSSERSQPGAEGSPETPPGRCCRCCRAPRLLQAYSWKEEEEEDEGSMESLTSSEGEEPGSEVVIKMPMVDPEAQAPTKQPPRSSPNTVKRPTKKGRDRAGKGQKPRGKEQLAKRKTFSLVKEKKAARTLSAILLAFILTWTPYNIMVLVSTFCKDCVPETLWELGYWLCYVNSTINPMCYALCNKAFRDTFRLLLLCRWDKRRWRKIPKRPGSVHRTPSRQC
Chain of D(2) dopamine receptor (Homo sapiens) (P14416 whole entry, looked up): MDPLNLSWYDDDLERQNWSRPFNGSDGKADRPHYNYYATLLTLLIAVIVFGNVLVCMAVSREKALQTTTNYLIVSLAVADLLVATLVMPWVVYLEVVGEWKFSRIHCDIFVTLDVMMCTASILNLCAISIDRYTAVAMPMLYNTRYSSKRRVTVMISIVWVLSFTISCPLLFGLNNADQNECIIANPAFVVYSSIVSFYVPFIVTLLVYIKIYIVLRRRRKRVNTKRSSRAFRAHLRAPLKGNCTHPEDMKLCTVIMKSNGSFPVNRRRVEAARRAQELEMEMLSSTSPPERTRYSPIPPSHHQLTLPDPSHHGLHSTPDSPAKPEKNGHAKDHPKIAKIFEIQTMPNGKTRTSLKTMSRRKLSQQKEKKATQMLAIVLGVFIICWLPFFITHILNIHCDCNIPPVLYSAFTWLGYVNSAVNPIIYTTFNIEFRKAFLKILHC
Chain of 5-hydroxytryptamine receptor 2A (Homo sapiens) (P28223 whole entry, looked up): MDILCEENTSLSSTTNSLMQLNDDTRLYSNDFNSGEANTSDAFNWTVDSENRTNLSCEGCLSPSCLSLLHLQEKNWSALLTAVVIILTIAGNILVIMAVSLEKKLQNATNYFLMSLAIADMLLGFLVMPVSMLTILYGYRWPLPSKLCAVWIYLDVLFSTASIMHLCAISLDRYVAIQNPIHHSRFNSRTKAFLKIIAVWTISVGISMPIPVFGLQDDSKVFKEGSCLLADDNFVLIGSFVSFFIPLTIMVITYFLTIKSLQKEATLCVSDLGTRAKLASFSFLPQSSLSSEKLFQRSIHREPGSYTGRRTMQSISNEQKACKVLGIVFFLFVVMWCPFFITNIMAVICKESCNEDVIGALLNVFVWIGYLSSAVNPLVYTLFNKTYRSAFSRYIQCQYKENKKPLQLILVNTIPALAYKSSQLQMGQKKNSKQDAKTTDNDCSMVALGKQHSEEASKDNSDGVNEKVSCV
Chain of Beta-2 adrenergic receptor (Homo sapiens) (P07550 whole entry, looked up): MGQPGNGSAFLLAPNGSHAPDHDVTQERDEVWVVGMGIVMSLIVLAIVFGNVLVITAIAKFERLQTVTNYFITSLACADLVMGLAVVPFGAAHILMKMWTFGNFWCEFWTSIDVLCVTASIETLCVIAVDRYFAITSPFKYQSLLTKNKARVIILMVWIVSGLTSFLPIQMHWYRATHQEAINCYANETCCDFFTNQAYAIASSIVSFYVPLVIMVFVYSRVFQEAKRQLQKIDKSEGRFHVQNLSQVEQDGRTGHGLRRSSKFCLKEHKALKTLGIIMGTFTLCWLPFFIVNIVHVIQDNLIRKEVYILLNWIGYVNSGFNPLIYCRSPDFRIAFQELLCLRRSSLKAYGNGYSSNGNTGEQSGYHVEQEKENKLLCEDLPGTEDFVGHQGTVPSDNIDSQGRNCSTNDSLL
Chain of Gonadotropin-releasing hormone receptor (Homo sapiens) (P30968 whole entry, looked up): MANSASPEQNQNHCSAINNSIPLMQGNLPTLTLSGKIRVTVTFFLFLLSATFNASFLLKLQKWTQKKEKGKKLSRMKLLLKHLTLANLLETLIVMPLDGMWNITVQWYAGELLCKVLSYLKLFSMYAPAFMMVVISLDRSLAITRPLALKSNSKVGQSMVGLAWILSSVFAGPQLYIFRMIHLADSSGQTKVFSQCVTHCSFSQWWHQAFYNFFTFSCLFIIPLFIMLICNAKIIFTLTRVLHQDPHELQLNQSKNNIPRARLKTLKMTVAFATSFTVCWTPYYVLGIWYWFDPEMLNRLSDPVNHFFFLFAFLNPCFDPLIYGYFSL
Chain of KiSS-1 receptor (Homo sapiens) (Q969F8 whole entry, looked up): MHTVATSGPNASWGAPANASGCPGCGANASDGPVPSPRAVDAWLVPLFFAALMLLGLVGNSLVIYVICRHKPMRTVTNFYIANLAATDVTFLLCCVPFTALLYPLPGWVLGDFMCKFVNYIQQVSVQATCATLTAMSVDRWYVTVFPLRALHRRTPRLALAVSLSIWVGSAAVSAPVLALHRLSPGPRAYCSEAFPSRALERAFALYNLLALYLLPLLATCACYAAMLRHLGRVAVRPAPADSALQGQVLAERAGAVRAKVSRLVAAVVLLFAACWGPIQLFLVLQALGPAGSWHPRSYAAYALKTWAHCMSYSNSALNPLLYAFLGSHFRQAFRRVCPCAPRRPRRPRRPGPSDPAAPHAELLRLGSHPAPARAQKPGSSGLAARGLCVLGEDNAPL

As for `C#C[C@]1(O)CC[C@H]2[C@@H]3CCc4cc(OC5CCCC5)ccc4[C@H]3CC[C@@]21C`, the Potency result in [1], in assay [2], in assay [3], in assay [4], in assay [5] and in [6] was “inactive” in each case. Besides, the Potency result in [7], in assay [8], in [9], in assay [10], in assay [11] and in assay [12] was “inactive” throughout. The Potency entry in [13], in assay [14], in assay [15] and in assay [16] was “inactive” throughout.

As to `C=CC(=O)OCCn1c(=O)n(CCOC(=O)C=C)c(=O)n(CCOC(=O)C=C)c1=O`, the Potency in [1] is 15.4 µM (active). For the same compound, the Potency result in assay [2], in assay [3], in assay [4], in [5], in assay [6] and in [10] was “inactive” in each case. Besides, the Potency result in assay [11], in [12], in [13], in assay [17] and in [18] was “inactive” in each case.

`c1cc(CN2CCCCC2)cc(OCCCNc2nc3ccccc3s2)c1`: the Potency result in assay [1], in [2], in assay [3], in assay [4], in [5] and in [6] was “inactive” in each case. The Potency result in [19], in [8], in [11], in assay [13], in assay [20] and in assay [16] was “inactive” each time. Also, the Potency in assay [12] was 5.79 µM (active).

With `NC(=O)c1nc(-c2cccc(-c3cc(F)ccc3OCC(F)(F)C(F)(F)F)c2)n[nH]1`, the Potency result in [1], in assay [2], in [3], in assay [4], in assay [5] and in [6] was “inactive” throughout. Also, the Potency result in [19], in [11], in assay [12], in [13], in assay [17] and in [16] was “inactive” in each case. For the same compound, the Potency entry in [18] is “inactive”.

On to `Cc1ccc(N=Nc2c(O)c(C(=O)O)cc3ccccc23)c(S(=O)(=O)O)c1`, for which the Potency entry in assay [1], in assay [2], in assay [3], in assay [4], in [5] and in assay [6] was “inactive” each time. Besides, the Potency result in assay [7], in [8], in assay [10], in assay [11], in assay [12] and in [13] was “inactive” each time. Moreover, the Potency entry in assay [14], in [17] and in assay [18] was “inactive” in each case.

For the compound `CCCCc1ccc2nc(NC(=O)OC)[nH]c2c1`, the Potency in [1] was 4.22 µM (active). Moreover, the Potency entry in [2], in [3], in [4], in assay [5], in [6] and in assay [10] was “inactive” throughout. For the same compound, the Potency entry in [11], in assay [12], in assay [13], in assay [17], in [15] and in [18] was “inactive” throughout.

With `Cc1c(C(=O)O)c(O)cc2c1C(=O)c1c(O)c([C@@H]3O[C@H](CO)[C@@H](O)[C@H](O)[C@H]3O)c(O)c(O)c1C2=O`, the Potency result in assay [1], in assay [2], in [3], in assay [4], in assay [5] and in assay [19] was “inactive” throughout. Moreover, the Potency entry in [7], in [8], in assay [9], in assay [10], in [11] and in [12] was “inactive” each time. The Potency entry in assay [13], in assay [20] and in assay [14] was “inactive” throughout.

With `CCc1nn(CCCN2CCN(c3cccc(Cl)c3)CC2)c(=O)n1CCOc1ccccc1`, the Potency entry in assay [1], in assay [2], in assay [3], in [4], in [5] and in assay [6] was “inactive” throughout. For the same compound, the Potency entry in assay [7], in assay [8], in assay [9], in assay [11] and in [16] was “inactive” each time.

Take `COc1cc(Nc2c(C#N)cnc3cc(OCCCN4CCN(C)CC4)c(OC)cc23)c(Cl)cc1Cl`: the Potency entry in assay [1], in assay [2], in assay [3], in assay [4], in assay [5] and in [6] was “inactive” each time. The Potency result in assay [7], in [11], in assay [12], in [13], in [14] and in assay [17] was “inactive” each time. Also, the Potency entry in assay [18] was “inactive”.
